These results are taken from PubChem BioAssay (EPA / NIEHS).

Read-out in assay [1]: Tumor necrosis factor receptor superfamily member 6 (Homo sapiens) (UniProt P25445)
In words: LTEA_HepaRG_FAS: Life Technologies and Expression Analysis (LTEA) Assay for Fas cell surface death receptor (FAS) using HepaRG (AID 2283447). To be noted: mRNA level, 48 h; actives raise or lower the signal. The procedure, abridged:
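FAS transcript level was measured by TaqMan qRT-PCR against three housekeeping genes after 48 h chemical exposure. Cells were HepaRG, 0.5% DMSO vehicle, with a top concentration of 100 uM and half-log dilutions over eight points, in duplicate.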

Read-out in assay [2]: Fatty acid synthase (Homo sapiens) (UniProt P49327)
In words: LTEA_HepaRG_FASN: Life Technologies and Expression Analysis (LTEA) Assay for Fatty Acid Synthase (FASN) using HepaRG (AID 2283448). Particulars: mRNA level, 48 h; actives raise or lower the signal. The procedure, abridged:
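FASN expression changes, up or down relative to 0.5% DMSO, were measured by qRT-PCR in human HepaRG cells after 48 h treatment with chemicals at eight concentrations (half-log steps from 100 uM).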

Read-out in assay [3]: Cyclin D2 (CCND2), CCND2 (gene 894)
Description: LTEA_HepaRG_CCND2: Life Technologies and Expression Analysis (LTEA) Assay for Cyclin D2 (CCND2) using HepaRG (AID 2283449). To be noted: mRNA level, 48 h; actives raise or lower the signal. The procedure, abridged: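 Read-out is CCND2 mRNA level measured by qRT-PCR in human HepaRG liver cells and normalised to three housekeeping genes. Chemicals were applied for 48 h at up to 100 uM, with gain or loss fitted relative to 0.5% DMSO.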

Read-out in assay [4]: Cyclin Dependent Kinase Inhibitor 1A (CDKN1A), CDKN1A (gene 1026)
In words: LTEA_HepaRG_CDKN1A: Life Technologies and Expression Analysis (LTEA) Assay for Cyclin Dependent Kinase Inhibitor 1A (CDKN1A) using HepaRG (AID 2283450). Particulars: mRNA level, 48 h; actives raise or lower the signal. The procedure, abridged: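 Differentiated human HepaRG cells, pre-cultured 48 h, were exposed in duplicate for 48 h in serum-free induction medium to eight half-log concentrations up to 100 uM (0.5% DMSO). CDKN1A mRNA was measured by qRT-PCR, normalized to ACTB/GAPDH/POLR2A, bidirectionally fitted versus DMSO.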

Read-out in assay [5]: Cyclin D1 (CCND1), CCND1 (gene 595)
Description: LTEA_HepaRG_CCND1: Life Technologies and Expression Analysis (LTEA) Assay for Cyclin D1 (CCND1) using HepaRG (AID 2283451). To be noted: mRNA level, 48 h; actives raise or lower the signal. The procedure, abridged:
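Differentiated human HepaRG cells in serum-free induction medium were exposed 48 h to eight half-log concentrations up to 100 uM in 0.5% DMSO; mRNA quantified by TaqMan qRT-PCR, normalized to ACTB, GAPDH, POLR2A, fitted bidirectionally versus DMSO.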

Read-out in assay [6]: flavin-containing dimethylaniline monooxygenases 3 (FMO3), FMO3 (gene 2328)
In words: LTEA_HepaRG_FMO3: Life Technologies and Expression Analysis (LTEA) Assay for flavin-containing dimethylaniline monooxygenases 3 (FMO3) using HepaRG (AID 2283453). Particulars: mRNA level, 48 h; actives raise or lower the signal. The procedure, abridged:
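Differentiated HepaRG cells in serum-free induction medium, exposed 48 h in duplicate to 8 half-log concentrations up to 100 uM in 0.5% DMSO. FMO3 mRNA by qRT-PCR, normalized to ACTB, GAPDH, POLR2A; bidirectional fit vs DMSO.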

Read-out in assay [7]: Cytochrome P450 (CYP1A1), CYP1A1 (gene 1543)
Description: LTEA_HepaRG_CYP1A1: Life Technologies and Expression Analysis (LTEA) Assay for Cytochrome P450 (CYP1A1) using HepaRG (AID 2283454). To be noted: mRNA level, 48 h; actives raise or lower the signal. The procedure, abridged: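 Differentiated HepaRG cells in serum-free induction medium were exposed in duplicate for 48 h to eight half-log concentrations up to 100 uM in 0.5% DMSO. CYP1A1 mRNA was quantified by TaqMan qRT-PCR, normalized to ACTB, GAPDH and POLR2A.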

Read-out in assay [8]: CFLAR gene, CFLAR (gene 8837)
In words: LTEA_HepaRG_CFLAR: Life Technologies and Expression Analysis (LTEA) Assay for CFLAR gene using HepaRG (AID 2283455). Particulars: mRNA level, 48 h; actives raise or lower the signal. The procedure, abridged:
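HepaRG, 48 h exposure, 8-pt conc-response (100 uM top, half-log), 0.5% DMSO vehicle, duplicates. CFLAR expression by qRT-PCR; ACTB/GAPDH/POLR2A normalization; gain or loss fit vs DMSO baseline.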

Read-out in assay [9]: Forkhead box O1 (FOXO1), FOXO1 (gene 2308)
In words: LTEA_HepaRG_FOXO1: Life Technologies and Expression Analysis (LTEA) Assay for Forkhead box O1 (FOXO1) using HepaRG (AID 2283456). Particulars: mRNA level, 48 h; actives raise or lower the signal. The procedure, abridged: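 Readout is FOXO1 transcript level by multiplexed qRT-PCR against three housekeeping genes, curve-fitted in both directions relative to 0.5% DMSO vehicle. Human HepaRG cultures received chemicals for 48 h, up to 100 uM in half-log steps.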

Read-out in assay [10]: Forkhead box O3 (FOXO3), FOXO3 (gene 2309)
Description: LTEA_HepaRG_FOXO3: Life Technologies and Expression Analysis (LTEA) Assay for Forkhead box O3 (FOXO3) using HepaRG (AID 2283459). Particulars: mRNA level, 48 h; actives raise or lower the signal. The procedure, abridged: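 HepaRG, 48 h post-dose; 8 conc., half-log from 100 uM, 0.5% DMSO, duplicates; serum-free induction medium. Readout: FOXO3 mRNA, TaqMan qRT-PCR, housekeeping-normalized. Bidirectional curve fit vs DMSO baseline.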

Read-out in assay [11]: ABC Transporter (ABCB1), ABCB1 (gene 5243)
In words: LTEA_HepaRG_ABCB1: Life Technologies and Expression Analysis (LTEA) Assay for ABC Transporter (ABCB1) using HepaRG (AID 2283460). Particulars: mRNA level, 48 h; actives raise or lower the signal. The procedure, abridged: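 Expression of ABCB1 was quantified by qRT-PCR against three housekeeping genes after human HepaRG cultures received test chemicals for 48 hours. Concentrations spanned eight half-log steps topping at 100 uM in 0.5% DMSO; gain or loss of signal was fitted relative to vehicle.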

Read-out in assay [12]: growth arrest and DNA damage 45 (GADD45B), GADD45B (gene 4616)
Description: LTEA_HepaRG_GADD45B: Life Technologies and Expression Analysis (LTEA) Assay for growth arrest and DNA damage 45 (GADD45B) using HepaRG (AID 2283461). To be noted: mRNA level, 48 h; actives raise or lower the signal. The procedure, abridged:
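Differentiated HepaRG cells, plated 48 h then switched to serum-free induction medium, were exposed 48 h in duplicate to eight half-log concentrations from 100 uM in 0.5% DMSO; mRNA quantified by qRT-PCR, normalized to ACTB/GAPDH/POLR2A, bidirectional fit versus DMSO.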

Read-out in assay [13]: ABC Transporter (ABCC3), ABCC3 (gene 8714)
In words: LTEA_HepaRG_ABCC3: Life Technologies and Expression Analysis (LTEA) Assay for ABC Transporter (ABCC3) using HepaRG (AID 2283462). To be noted: mRNA level, 48 h; actives raise or lower the signal. The procedure, abridged:
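HepaRG cells in serum-free induction medium were exposed for 48 h in duplicate to 8-point half-log concentrations topping at 100 uM in 0.5% DMSO. ABCC3 mRNA was measured by qRT-PCR normalized to ACTB, GAPDH and POLR2A, with bidirectional fitting versus DMSO.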

Read-out in assay [14]: ABC Transporter (ABCB11), ABCB11 (gene 8647)
Description: LTEA_HepaRG_ABCB11: Life Technologies and Expression Analysis (LTEA) Assay for ABC Transporter (ABCB11) using HepaRG (AID 2283463). To be noted: mRNA level, 48 h; actives raise or lower the signal. The procedure, abridged: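 ABCB11 transcript levels are read by Fluidigm TaqMan qRT-PCR after 48 h chemical treatment of human HepaRG cells. Concentrations span 100 uM downward in half-log steps with 0.5% DMSO; gain or loss is fitted against DMSO controls.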

Assay [15] in a line: CEETOX_H295R_CORTIC: CeeTox H295R High-throughput Steroidogenesis Assay for Corticosterone (CORTIC) (AID 2283437).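 Further: corticosterone secreted into medium quantified by mass spectrometry.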 To be noted: actives raise or lower the signal. The procedure, abridged: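 Corticosterone secreted into medium is measured by reverse-phase HPLC with tandem MS following liquid-liquid extraction. Cells are forskolin-stimulated (10 uM, 48 h) before 48 h test exposure; activity fitted in both directions against DMSO.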

Assay [16] is described as follows: CEETOX_H295R_DOC: CeeTox H295R High-throughput Steroidogenesis Assay for DOC (AID 2283439). To be noted: actives raise or lower the signal. The procedure, abridged:
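Readout: 11-deoxycorticosterone in culture medium by reverse-phase C18 HPLC with ESI+ tandem MS after MTBE extraction. Cells: H295R, forskolin-primed (10 uM, 48 h), chemical-treated 48 h; DMSO 0.1% final. Activity fitted bidirectionally versus DMSO.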

A short description of assay [17]: CEETOX_H295R_PROG: CeeTox H295R High-throughput Steroidogenesis Assay for Progesterone (PROG) (AID 2283442).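 On AC50: human H295R adrenal cells primed with 10 µM forskolin before dosing.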 Particulars: actives raise or lower the signal. The procedure, abridged:
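H295R human adrenal cells were prestimulated with 10 uM forskolin for 48 h, then exposed to test chemical (0.1% DMSO final) for 48 h. Medium progesterone was MTBE-extracted and quantified by HPLC-MS/MS, with bidirectional fitting against DMSO.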

Assay [18] is described as follows: CEETOX_H295R_ESTRADIOL: CeeTox H295R High-throughput Steroidogenesis Assay for Estradiol (AID 2283440).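 Further: estradiol secreted into medium quantified by LC-MS/MS after dansyl derivatisation.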 To be noted: actives raise or lower the signal. The procedure, abridged:
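H295R adrenocortical cells were prestimulated with 10 uM forskolin for 48 h, then exposed to test chemical in 0.1% DMSO for 48 h. Medium estradiol was extracted with MTBE, dansyl-derivatized and quantified by HPLC-MS/MS; bidirectional fit versus DMSO.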

The nature of assay [19]: CEETOX_H295R_ESTRONE: CeeTox H295R High-throughput Steroidogenesis Assay for Estrone (AID 2283441).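 Further: estrone secreted into medium measured by LC-MS/MS after dansyl derivatization.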 Particulars: actives raise or lower the signal. The procedure, abridged: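 H295R cells prestimulated 48 h with 10 uM forskolin, then exposed 48 h to chemicals in 0.1% DMSO final; estrone in medium extracted with MTBE, dansyl-derivatized, quantified by HPLC-MS/MS; bidirectional fitting versus DMSO, viability by MTT.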

Assay [20] in a line: CEETOX_H295R_TESTO: CeeTox H295R High-throughput Steroidogenesis Assay for Testosterone (TESTO) (AID 2283457).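 On AC50: cells exposed to chemicals for 48 h before medium collection.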 To be noted: actives raise or lower the signal. The procedure, abridged: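 H295R human adrenal cells in DMEM/F12 with ITS+ and Nu-Serum, exposed to chemicals for 48 h. Testosterone in medium measured by MTBE extraction, reverse-phase HPLC-MS/MS; bidirectional fit versus DMSO baseline. MTT viability checked in same wells.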

Activity calls are given as the source filed them. How the source made its calls: active means hit-call score of the fitted dose curve at least 0.9, where 1 is the maximum; inactive means score below 0.9.

What is called AC50 is the midpoint of the concentration-response curve, whichever way the signal moves.

Sequence of Fatty acid synthase (Homo sapiens) (P49327 whole entry, looked up): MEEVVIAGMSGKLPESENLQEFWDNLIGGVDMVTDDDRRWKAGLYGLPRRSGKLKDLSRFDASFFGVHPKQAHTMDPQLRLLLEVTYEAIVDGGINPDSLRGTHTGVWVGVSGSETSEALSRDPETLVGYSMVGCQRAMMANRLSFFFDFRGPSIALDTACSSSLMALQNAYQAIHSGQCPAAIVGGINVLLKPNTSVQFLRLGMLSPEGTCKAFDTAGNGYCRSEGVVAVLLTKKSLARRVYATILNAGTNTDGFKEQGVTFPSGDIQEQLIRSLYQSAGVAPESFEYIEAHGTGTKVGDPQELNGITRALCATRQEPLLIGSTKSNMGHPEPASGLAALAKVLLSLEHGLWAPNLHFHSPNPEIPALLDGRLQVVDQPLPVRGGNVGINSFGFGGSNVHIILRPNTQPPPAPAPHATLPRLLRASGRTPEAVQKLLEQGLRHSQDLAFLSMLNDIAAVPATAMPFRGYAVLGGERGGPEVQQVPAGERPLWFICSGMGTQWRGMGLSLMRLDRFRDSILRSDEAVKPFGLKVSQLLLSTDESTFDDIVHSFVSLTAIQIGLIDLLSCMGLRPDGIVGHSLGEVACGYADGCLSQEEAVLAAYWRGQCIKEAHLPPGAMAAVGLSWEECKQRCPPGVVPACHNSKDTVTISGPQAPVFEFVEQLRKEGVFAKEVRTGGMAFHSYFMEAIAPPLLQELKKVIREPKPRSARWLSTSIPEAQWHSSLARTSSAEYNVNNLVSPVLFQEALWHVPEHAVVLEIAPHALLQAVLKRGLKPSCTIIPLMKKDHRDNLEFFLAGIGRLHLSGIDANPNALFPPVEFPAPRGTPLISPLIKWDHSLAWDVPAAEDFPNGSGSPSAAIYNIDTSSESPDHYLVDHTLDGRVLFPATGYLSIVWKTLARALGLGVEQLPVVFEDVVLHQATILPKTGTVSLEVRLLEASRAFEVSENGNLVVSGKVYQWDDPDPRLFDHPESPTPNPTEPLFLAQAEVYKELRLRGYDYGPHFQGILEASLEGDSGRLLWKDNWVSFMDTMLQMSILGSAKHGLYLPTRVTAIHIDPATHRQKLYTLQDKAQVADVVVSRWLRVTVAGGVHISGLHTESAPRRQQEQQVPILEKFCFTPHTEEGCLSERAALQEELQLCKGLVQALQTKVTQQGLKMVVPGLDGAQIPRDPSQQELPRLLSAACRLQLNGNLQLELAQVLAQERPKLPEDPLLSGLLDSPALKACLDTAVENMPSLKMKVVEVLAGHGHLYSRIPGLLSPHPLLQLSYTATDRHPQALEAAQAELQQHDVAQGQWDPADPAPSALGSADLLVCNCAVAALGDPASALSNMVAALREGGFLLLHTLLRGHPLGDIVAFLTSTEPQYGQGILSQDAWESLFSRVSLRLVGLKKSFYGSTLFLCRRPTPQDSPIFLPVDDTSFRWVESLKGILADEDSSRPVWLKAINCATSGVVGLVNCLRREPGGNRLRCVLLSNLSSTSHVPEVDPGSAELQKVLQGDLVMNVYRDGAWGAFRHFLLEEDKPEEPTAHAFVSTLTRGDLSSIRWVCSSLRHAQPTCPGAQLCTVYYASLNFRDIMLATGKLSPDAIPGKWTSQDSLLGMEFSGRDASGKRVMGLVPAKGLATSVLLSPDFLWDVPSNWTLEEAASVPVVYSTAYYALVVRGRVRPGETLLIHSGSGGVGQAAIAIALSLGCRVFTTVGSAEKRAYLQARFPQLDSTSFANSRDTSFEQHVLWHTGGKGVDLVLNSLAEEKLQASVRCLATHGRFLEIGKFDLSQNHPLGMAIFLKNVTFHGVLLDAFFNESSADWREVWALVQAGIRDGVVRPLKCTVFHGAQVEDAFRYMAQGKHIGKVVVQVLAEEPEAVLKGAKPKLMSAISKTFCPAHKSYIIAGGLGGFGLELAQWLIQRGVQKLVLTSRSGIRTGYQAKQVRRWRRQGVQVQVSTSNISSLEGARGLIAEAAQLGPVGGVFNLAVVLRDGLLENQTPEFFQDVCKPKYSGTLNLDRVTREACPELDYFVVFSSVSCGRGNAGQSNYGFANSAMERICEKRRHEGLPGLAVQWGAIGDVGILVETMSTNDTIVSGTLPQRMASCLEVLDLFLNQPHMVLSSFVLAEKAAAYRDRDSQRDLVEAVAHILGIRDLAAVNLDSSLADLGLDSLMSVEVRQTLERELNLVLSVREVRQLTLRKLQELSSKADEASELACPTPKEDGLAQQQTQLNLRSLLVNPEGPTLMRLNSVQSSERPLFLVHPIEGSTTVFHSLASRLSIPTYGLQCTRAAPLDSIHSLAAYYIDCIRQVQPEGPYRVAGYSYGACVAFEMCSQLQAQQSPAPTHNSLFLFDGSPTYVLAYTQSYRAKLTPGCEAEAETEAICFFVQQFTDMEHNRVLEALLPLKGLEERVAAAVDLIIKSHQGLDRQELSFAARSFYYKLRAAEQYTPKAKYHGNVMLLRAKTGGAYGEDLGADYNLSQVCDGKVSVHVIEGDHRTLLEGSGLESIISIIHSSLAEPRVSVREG

On to `Clc1cccc(Cl)c1Cl`, for which the compound was classed as inactive in [1], in assay [2], in assay [3], in assay [4], in assay [5] and in [6]. For the same compound, the call in assay [8], in assay [9], in assay [10], in [11], in [12] and in assay [13] was inactive. Further, the compound was classed as inactive in [14]. The half-maximal activity concentration (AC50) in assay [7] is 50 µM (active).

On to `CCOP(=O)(OCC)OC(=CCl)c1ccc(Cl)cc1Cl`, for which the figures for the AC50 in assay [15], in assay [16] and in [17] were 5.28 µM (active), 5.48 µM (active) and 5.17 µM (active), respectively.

For `Cc1cc(Cl)ccc1O`, the result in [15], in assay [16] and in assay [17] was inactive.

For `CC(C)(C)c1cc([N+](=O)[O-])cc(C(C)(C)C)c1O`, the compound was classed as inactive in assay [18], in assay [19] and in [17].

`Cc1ccccc1OP(=O)(Oc1ccccc1C)Oc1ccccc1C`: the compound was classed as inactive in assay [15], in [16], in assay [17] and in assay [20].

In the case of `C[C@]12CC[C@@H](O)C[C@@H]1CC[C@@H]1[C@@H]2CC[C@]2(C)C(=O)CC[C@@H]12`, the half-maximal activity concentration (AC50) is 1.98 µM (active) in [15], 2.64 µM (active) in assay [16] and 3.65 µM (active) in assay [17].

Regarding `Cc1cc(C(C)(C)c2ccc(O)c(C)c2)ccc1O`, the compound was classed as inactive in assay [15] and in [17]. Further, the AC50 was 2.91 µM (active) in assay [16] and 5 µM (active) in assay [20].

For `CC(C)=CC1C(C(=O)OCc2cccc(Oc3ccccc3)c2)C1(C)C` (centres undefined), the outcome in [15], in assay [16], in assay [18] and in [19] was inactive. The AC50 in assay [17] was 25.8 µM (active).
